{"source": "PubChem BioAssay AID492993", "about": "(Johns Hopkins Ion Channel Center, 2010)", "note": "Hit rate of the full screen: of about 4,900 compounds, about 200 (4.1%) were called active.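 How the source made its calls: active means thallium signal drop more than 5 SD beyond the mean of the no-compound control wells, seen in both duplicate plates; inactive means the rest.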 A selection follows."}
{"molecular_target": "Inward rectifier potassium channel 2 (Mus musculus) (UniProt P35561)", "sequence (P35561 whole entry, looked up)": "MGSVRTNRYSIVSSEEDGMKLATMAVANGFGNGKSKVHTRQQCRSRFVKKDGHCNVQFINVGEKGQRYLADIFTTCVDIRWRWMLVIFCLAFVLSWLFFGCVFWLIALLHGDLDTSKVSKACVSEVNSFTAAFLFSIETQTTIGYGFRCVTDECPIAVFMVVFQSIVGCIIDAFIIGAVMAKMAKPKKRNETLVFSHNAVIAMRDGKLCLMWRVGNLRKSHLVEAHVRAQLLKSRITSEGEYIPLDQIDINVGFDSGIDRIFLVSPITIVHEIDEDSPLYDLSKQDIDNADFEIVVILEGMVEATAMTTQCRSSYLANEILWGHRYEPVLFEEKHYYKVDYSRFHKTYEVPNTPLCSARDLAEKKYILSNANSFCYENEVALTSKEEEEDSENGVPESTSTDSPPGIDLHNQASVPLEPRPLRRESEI", "experiment": "mouse Kir2.1 channel inhibition, confirmation, selectivity assay for KCNK9 modulator project, cell-based, HEK293, thallium flux (AID 492993);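 on inhibition: signal is fluorescence rise after thallium addition divided by baseline fluorescence; plate controls were assay buffer only for no effect and full block by chlorpromazine control for full effect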", "details": "Kir2.1 cells, FluxOR thallium flux fluorescence, at 10 µM; hits give high values"}
{"smiles": "O=C(CSCc1ccc(Br)cc1)Nc1ccc(S(=O)(=O)N2CCCCCC2)cc1", "inhibition": "inactive"}
{"smiles": "O=C(OCC(=O)N(CCc1ccccc1)Cc1ccccc1)c1ccccc1[N+](=O)[O-]", "inhibition": "inactive"}
{"smiles": "Brc1ccc(C2CC(c3ccccc3)=Nc3ccccc3N2)cc1", "note": "(centres undefined)", "inhibition": "inactive"}
{"smiles": "Cc1ccc(Cn2ccc(NC(=O)c3cc(C(C)C)on3)n2)cc1", "inhibition": "inactive"}
{"smiles": "COc1ccc(-c2oc(/N=C/N3CCCC3)c(C#N)c2-c2ccc(OC)cc2)cc1", "inhibition": "inactive"}
{"smiles": "CC1(C)CC(N2CCN(C(c3ccccc3)c3ccccc3)CC2)=CC(=[N+]2CCCCC2)C1", "inhibition": "65% (active)"}
{"smiles": "COc1cccc(CN(C)C(=O)CC23CC4CC(CC(C4)C2)C3)c1OC", "inhibition": "inactive"}
{"smiles": "Cc1cc(OC(C)C(=O)Nc2ccc(S(=O)(=O)Nc3onc(C)c3C)cc2)cc(C)c1Cl", "note": "(centres undefined)", "inhibition": "inactive"}
{"smiles": "COc1ccc(C(C)=O)cc1COc1ccc(Cl)c(C)c1", "inhibition": "inactive"}
{"smiles": "CC(C)(C)C1CCC(C(=O)NCC(c2cccs2)N2CCOCC2)CC1", "note": "(centres undefined)", "inhibition": "inactive"}
{"smiles": "CC(C)CC(COCc1ccc(Cl)cc1)N1CCN(C(=O)c2ccc(C(F)(F)F)cc2)CCC1=O", "note": "(centres undefined)", "inhibition": "inactive"}
{"smiles": "O=[N+]([O-])c1ccc(N2CCN(CC(O)COc3ccccc3)CC2)cc1", "note": "(centres undefined)", "inhibition": "inactive"}
{"smiles": "Oc1ccc(/C=N/Nc2nc(-c3ccccc3F)nc3ccccc23)c(O)c1", "inhibition": "inactive"}
{"smiles": "COc1cccc(COC(=O)C2CCN(S(=O)(=O)c3ccc(Cl)cc3)CC2)c1OC", "inhibition": "inactive"}
{"smiles": "C=CCN(N=Nc1cccc([N+](=O)[O-])c1)c1cccc([N+](=O)[O-])c1", "inhibition": "inactive"}
{"smiles": "O=c1cc(CN2CCN(c3cccc(Cl)c3)CC2)c2cc3c(cc2o1)CCCC3", "inhibition": "inactive"}
{"smiles": "Cc1cc(Cl)ccc1C(=O)C1CCCN(C(=O)CCN2CCCO2)C1", "note": "(centres undefined)", "inhibition": "inactive"}
{"smiles": "COc1cccc2sc(NNC(=O)c3nc4ccccc4s3)nc12", "inhibition": "inactive"}
{"smiles": "O=C(CSCc1ccc(Cl)cc1)N1CCN(Cc2ccc3c(c2)OCO3)CC1", "inhibition": "inactive"}
{"smiles": "O=C(NC1Cc2ccccc2C1)c1cc(COc2cccc(C(F)(F)F)c2)on1", "inhibition": "inactive"}
{"smiles": "COC(=O)c1cc(NC2c3ccccc3C(=O)N2c2ccc(Cl)cn2)cc(C(=O)OC)c1", "note": "(centres undefined)", "inhibition": "inactive"}
{"smiles": "CC1CCN(C(=O)c2ccc(CSc3ccc(Cl)cc3)cc2)CC1", "inhibition": "inactive"}
{"smiles": "COc1ccc(Nc2ncnc3sc(-c4ccccc4)cc23)c(OC)c1", "inhibition": "inactive"}
{"smiles": "CCN(CC)C(=O)CC1(c2ccccc2OC)CCOC(C(C)C)C1", "note": "(centres undefined)", "inhibition": "inactive"}
{"smiles": "Cc1cccc2cc(CN(Cc3nnnn3Cc3ccccc3)C3CCCC3)c(=O)[nH]c12", "inhibition": "inactive"}
{"smiles": "CN(c1ccccc1)S(=O)(=O)c1cccc(NC(=O)Cc2c(F)cccc2Cl)c1", "inhibition": "28.5% (active)"}
{"smiles": "COc1cccc(-c2cc3nc4c(c(N5CCC6(CC5)OCCO6)n3n2)CCCC4)c1", "inhibition": "inactive"}
{"smiles": "CCOc1ccc(C(C)C)cc1S(=O)(=O)n1nc(C)cc1C", "inhibition": "inactive"}
{"smiles": "CCCC1=Nc2cc(C(=O)NCc3ccco3)ccc2Sc2ccccc21", "inhibition": "inactive"}
{"smiles": "O=C(Nc1ccc2c(c1)CCC2)c1cccc(S(=O)(=O)Nc2ccccc2Cl)c1", "inhibition": "inactive"}
{"smiles": "CCOc1ccc(OCc2ccc(C(=O)Nc3cccc(C)n3)o2)cc1", "inhibition": "inactive"}
{"smiles": "COc1cccc(-c2cnc(OC(C)(C)C)nc2OC(C)(C)C)c1", "inhibition": "inactive"}
{"smiles": "COC(=O)C1=C(Nc2ccc(C)cc2)C=C(C)C(C(=O)OC)C1c1ccc(F)cc1", "note": "(centres undefined)", "inhibition": "inactive"}
{"smiles": "O=C(NCc1ccco1)c1ccc(NS(=O)(=O)c2cccc([N+](=O)[O-])c2)cc1", "inhibition": "inactive"}
{"smiles": "Cc1ccc(CN(N=Nc2nonc2N)c2nonc2N)c(C)c1", "inhibition": "inactive"}
{"smiles": "CCc1ccccc1NC(=O)/C(=C/c1ccccc1)c1ccccc1", "inhibition": "inactive"}
{"smiles": "Cc1ccccc1CSCCNC(=O)c1ccc(N(C)S(=O)(=O)c2ccccc2)cc1", "inhibition": "inactive"}
{"smiles": "Cc1cc2ccccn2c1C(=O)c1cccc(F)c1", "inhibition": "inactive"}
{"smiles": "CCCCN(CC)C(=O)C1CCCN(S(=O)(=O)c2cccc3nsnc23)C1", "note": "(centres undefined)", "inhibition": "inactive"}
{"smiles": "O=C(CNCCC1=CCCCC1)Nc1ccccc1N1CCCCCC1", "inhibition": "34.5% (active)"}
{"smiles": "O=C(C[C@H]1C(=O)N(c2ccc(F)c(F)c2)C[C@@H]1Cc1ccccc1)Nc1ccccc1", "inhibition": "inactive"}
{"smiles": "Cn1nc(-c2ccccc2)c(CSc2cccc(Cl)c2)c1Cl", "inhibition": "inactive"}
{"smiles": "O=C1c2ccccc2C2=Nc3ccccc3SC(c3ccccc3F)C12", "note": "(centres undefined)", "inhibition": "inactive"}
{"smiles": "COc1cc(Cl)ccc1OCc1cc(C(=O)N2CC[C@@H]3CCCC[C@H]3C2)no1", "inhibition": "inactive"}
